The nature of assay [1]: qHTS assay to identify small molecule antagonists of the thyroid receptor (TR) signaling pathway - cell viability counter screen (AID 743064). Further: nearly all actives have a fitted effect of over 50% in size. In a few lines:
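Fluorescence from CellTiter-Fluor, added after 23.5 h exposure at 37 °C, reported viability of GH3.TRE-Luc cells co-treated with compound and 1 nM T3. Measured in the same wells as the luciferase TR readout.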

The nature of assay [2]: qHTS assay to identify small molecule antagonists of the thyroid receptor (TR) signaling pathway (AID 743065). Further: series mostly up to about 70 µM; nearly all actives have a fitted effect of over 55% in size. In a few lines:
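Antagonism measured as loss of luciferase signal in GH3 cells stably carrying a TRE-luciferase reporter, co-treated with compound and T3 (1 nM final) for 23.5 h at 37 C. Viability was read in the same well by CellTiter-Fluor.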

Assay [3] relates to thyroid hormone receptor (rat, GH3 cells). In words: qHTS assay to identify small molecule agonists of the thyroid receptor (TR) signaling pathway (AID 743066; calls by dose curve).
Assay [4] has as its target Estrogen receptor (Homo sapiens) (UniProt P03372). The assay is described as follows: qHTS assay to identify small molecule antagonists of the estrogen receptor alpha (ER-alpha) signaling pathway (AID 743069; active means well fitted curve in the direction sought with a large enough effect in the signal ratio in the repeat runs, not every such curve was filed as active; the % refers to the signal ratio). The method, boiled down: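 Antagonist mode: compounds in DMSO were co-added with 17beta-estradiol to ER-alpha-bla HEK293 cells (2% charcoal-stripped serum) and left 18 h at 37C. Reporter inhibition was measured as FRET fluorescence after 2 h LiveBLAzer substrate at room temperature.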

A short description of assay [5]: qHTS assay to identify small molecule antagonists of the estrogen receptor alpha (ER-alpha) signaling pathway - cell viability counter screen (AID 743074; calls by dose curve;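 further: HEK293 cells carrying ER-alpha-UAS-bla reporter stimulated with 17beta-estradiol; nearly all actives have a fitted effect of over 45% in size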).
The target of assay [6] is Estrogen receptor (Homo sapiens) (UniProt P03372). In words: qHTS assay to identify small molecule agonists of the estrogen receptor alpha (ER-alpha) signaling pathway (AID 743075; calls by dose curve;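 further: HEK293 GripTite cells with ER-alpha and UAS-driven beta-lactamase reporter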).
Sequence of Estrogen receptor (Homo sapiens) (P03372 whole entry, looked up): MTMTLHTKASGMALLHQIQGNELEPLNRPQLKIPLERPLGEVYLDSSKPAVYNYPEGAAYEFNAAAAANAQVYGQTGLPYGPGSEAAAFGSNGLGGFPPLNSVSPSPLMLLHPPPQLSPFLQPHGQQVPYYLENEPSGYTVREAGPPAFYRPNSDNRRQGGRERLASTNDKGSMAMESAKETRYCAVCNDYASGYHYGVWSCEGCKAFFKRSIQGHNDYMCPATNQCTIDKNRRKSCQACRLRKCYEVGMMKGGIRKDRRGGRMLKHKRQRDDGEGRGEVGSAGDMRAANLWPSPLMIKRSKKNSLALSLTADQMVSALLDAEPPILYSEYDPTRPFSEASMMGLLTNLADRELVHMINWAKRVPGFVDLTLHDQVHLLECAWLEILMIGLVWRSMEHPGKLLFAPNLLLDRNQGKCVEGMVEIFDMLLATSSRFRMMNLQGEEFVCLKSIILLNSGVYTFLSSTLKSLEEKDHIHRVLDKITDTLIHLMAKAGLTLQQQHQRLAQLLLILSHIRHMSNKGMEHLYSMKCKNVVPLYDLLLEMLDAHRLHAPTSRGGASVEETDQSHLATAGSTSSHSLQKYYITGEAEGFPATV
Assay [7] shares this target. The assay is described as follows: qHTS assay to identify small molecule agonists of the estrogen receptor alpha (ER-alpha) signaling pathway using the BG1 cell line (AID 743079). Further: nearly all actives have a fitted effect of over 20% in size. Further: potency means the concentration at half of the fitted maximal effect.
Assay [8] in a line: qHTS assay to identify small molecule antagonists of the estrogen receptor alpha (ER-alpha) signaling pathway using the BG1 cell line (AID 743080; calls by dose curve;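 further: BG1 cells stimulated with 17beta-estradiol alongside compound; series mostly up to about 70 µM; nearly all actives have a fitted effect of over 25% in size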). The method, boiled down:
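After 5 days in phenol-red-free 10% charcoal-stripped FBS medium, BG1-Luc-4E2 cells were seeded, left 24 h at 37 C, co-treated with compounds and 17beta-estradiol for 21.5 h, then assayed for viability and luciferase.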

Assay [9] in a line: qHTS assay to identify small molecule antagonists of the estrogen receptor alpha (ER-alpha) signaling pathway using the BG1 cell line - cell viability counter screen (AID 743081).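 Further: compound given together with 17beta-estradiol as the ER stimulus; series mostly up to about 70 µM; nearly all actives have a fitted effect of over 45% in size.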
Another assay addresses Aromatase (Homo sapiens) (UniProt P11511). The assay is described as follows: qHTS assay to identify aromatase inhibitors (AID 743083). Further: series mostly up to about 70 µM; nearly all actives have a fitted effect of over 55% in size.
A short description of assay [10]: qHTS assay to identify aromatase inhibitors - cell viability counter screen (AID 743084).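 Further: cells stimulated with testosterone during compound exposure; nearly all actives have a fitted effect of over 55% in size.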
Assay [11] concerns the target Aryl hydrocarbon receptor (Homo sapiens) (UniProt P35869). In words: qHTS assay to identify small molecule that activate the aryl hydrocarbon receptor (AhR) signaling pathway (AID 743085).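 Further: HG2L7.5c1 human HepG2 liver cells with stably integrated DRE-driven firefly reporter; series mostly up to about 70 µM; nearly all actives have a fitted effect of over 15% in size.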 The method, boiled down: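 Cell line HG2L7.5c1 (human hepatoma, 20× DRE-luc). Plated, 5 h 37C, compound/DMSO added, 24 h 37C. CellTiter-Fluor 30 min 37C → fluorescence; then ONE-Glo 30 min RT → luminescence.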

Assay [12] in a line: qHTS assay to identify small molecule that activate the aryl hydrocarbon receptor (AhR) signaling pathway - cell viability counter screen (AID 743086).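 Further: HepG2 liver cells carrying the AhR DRE luciferase reporter; series mostly up to about 70 µM; nearly all actives have a fitted effect of over 45% in size.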 In a few lines:
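Cytotoxicity counter screen: CellTiter-Fluor signal (30 min, 37 C) in 4000 HepG2 cells/well carrying the DRE-luciferase reporter, following 24 h compound exposure at 37 C.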

Assay [13] deals with Peroxisome proliferator-activated receptor gamma (Homo sapiens) (UniProt P37231). In words: qHTS assay to identify small molecule antagonists of the peroxisome proliferator-activated receptor gamma (PPARg) signaling pathway (AID 743191; calls by dose curve; further: series mostly up to about 63 µM; nearly all actives have a fitted effect of over 30% in size). The method, boiled down: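 Beta-lactamase reporter under UAS control in HEK293H PPARg-bla cells; compound treatment 17 h at 37C. Read-out: fluorescence intensity after 1 h room-temperature incubation with LiveBLAzer B/G FRET substrate.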
Sequence of Peroxisome proliferator-activated receptor gamma (Homo sapiens) (P37231 whole entry, looked up): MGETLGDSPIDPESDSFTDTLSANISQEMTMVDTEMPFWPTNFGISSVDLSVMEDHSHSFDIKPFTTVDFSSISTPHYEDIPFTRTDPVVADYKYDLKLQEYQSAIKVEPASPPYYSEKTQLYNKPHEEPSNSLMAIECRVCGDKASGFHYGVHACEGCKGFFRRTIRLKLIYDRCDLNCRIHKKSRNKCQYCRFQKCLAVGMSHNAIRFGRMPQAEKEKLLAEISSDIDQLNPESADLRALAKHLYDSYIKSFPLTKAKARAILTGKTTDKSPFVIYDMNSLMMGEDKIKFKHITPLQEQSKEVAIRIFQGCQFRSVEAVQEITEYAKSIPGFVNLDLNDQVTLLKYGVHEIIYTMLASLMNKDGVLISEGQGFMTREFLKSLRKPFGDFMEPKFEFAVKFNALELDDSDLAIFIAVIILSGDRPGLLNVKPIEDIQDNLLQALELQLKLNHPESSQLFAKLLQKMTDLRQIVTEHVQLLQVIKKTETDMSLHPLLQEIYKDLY

Assay [14] can be described thus: qHTS assay for small molecule agonists of the antioxidant response element (ARE) signaling pathway (AID 743202; active means well fitted activation curve with a large enough effect in the signal ratio in the repeat runs, not every such curve was filed as active; the % refers to the signal ratio). In a few lines: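 After 16 hours of compound treatment at 37 C, HepG2 cells with a stably integrated ARE-driven beta-lactamase reporter were loaded 2 hours at room temperature with LiveBLAzer B/G FRET substrate and fluorescence intensity measured.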
Assay [15] in a line: qHTS assay for small molecule agonists of the antioxidant response element (ARE) signaling pathway - cell viability counter screen (AID 743203; calls by dose curve; further: nearly all actives have a fitted effect of over 55% in size). The method, boiled down:
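Measured in the same wells as the beta-lactamase ARE reporter, this read-out is CellTiter-Glo luminescence from HepG2 ARE-bla cells given compounds for 16 hrs.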

A short description of assay [16]: qHTS assay for small molecule activators of the heat shock response signaling pathway - cell viability counter screen (AID 743209). Further: nearly all actives have a fitted effect of over 50% in size. In a few lines: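 Same-well multiplex: after 2.5 h room-temperature incubation with LiveBLAzer B/G substrate and fluorescence reading, CellTiter-Glo reagent was added to HSE-bla HeLa cells that had received compound for 5 h at 37 C; luminescence read after 30 min.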

The nature of assay [17]: qHTS assay for small molecule activators of the heat shock response signaling pathway (AID 743210; active means well fitted activation curve with a large enough effect in the signal ratio in the repeat runs, with a control signal flat, not every such curve was filed as active; the % refers to the signal ratio; further: series mostly up to about 63 µM). The method, boiled down:
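Compound exposure lasted 5 h at 37 C in HeLa cells carrying a heat-shock-element-driven beta-lactamase reporter. Read-out: fluorescence intensity after 2.5 h room-temperature loading with LiveBLAzer B/G FRET substrate.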

Assay [18] can be described thus: qHTS assay to identify small molecule antagonists of the peroxisome proliferator-activated receptor gamma (PPARg) signaling pathway - cell viability counter screen (AID 743194). Further: nearly all actives have a fitted effect of over 55% in size. The method, boiled down:
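Viability was measured as CellTiter-Glo luminescence in GeneBLAzer PPARg UAS-bla HEK293H cells. These cells had been exposed 17 h at 37 C to compounds together with rosiglitazone at 50 nM final, with the beta-lactamase readout taken in the same wells.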

Assay [19] has as its target Peroxisome proliferator-activated receptor gamma (Homo sapiens) (UniProt P37231). The assay is described as follows: qHTS assay to identify small molecule agonists of the peroxisome proliferator-activated receptor gamma (PPARg) signaling pathway (AID 743094; active means well fitted activation curve with a large enough effect in the signal ratio in the repeat runs, not every such curve was filed as active; the % refers to the signal ratio). In a few lines:
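Cell-based bla reporter, HEK293H background, PPARg-driven UAS. Pre-incubation 5 h, 37C, 5% CO2. Compound 17 h, 37C. Substrate 1 h RT; fluorescence.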

Inconclusive results are not listed. The source made the active and inactive calls. Unless noted, the call rests on the fitted dose curve; in most records, active means well fitted curve in the direction sought with a large enough effect in the repeat runs; inconclusive means weak or mixed curves; inactive means no such curve, though single readings can be large; an effect the other way counts as inactive or inconclusive.

Sequence of Aryl hydrocarbon receptor (Homo sapiens) (P35869 whole entry, looked up): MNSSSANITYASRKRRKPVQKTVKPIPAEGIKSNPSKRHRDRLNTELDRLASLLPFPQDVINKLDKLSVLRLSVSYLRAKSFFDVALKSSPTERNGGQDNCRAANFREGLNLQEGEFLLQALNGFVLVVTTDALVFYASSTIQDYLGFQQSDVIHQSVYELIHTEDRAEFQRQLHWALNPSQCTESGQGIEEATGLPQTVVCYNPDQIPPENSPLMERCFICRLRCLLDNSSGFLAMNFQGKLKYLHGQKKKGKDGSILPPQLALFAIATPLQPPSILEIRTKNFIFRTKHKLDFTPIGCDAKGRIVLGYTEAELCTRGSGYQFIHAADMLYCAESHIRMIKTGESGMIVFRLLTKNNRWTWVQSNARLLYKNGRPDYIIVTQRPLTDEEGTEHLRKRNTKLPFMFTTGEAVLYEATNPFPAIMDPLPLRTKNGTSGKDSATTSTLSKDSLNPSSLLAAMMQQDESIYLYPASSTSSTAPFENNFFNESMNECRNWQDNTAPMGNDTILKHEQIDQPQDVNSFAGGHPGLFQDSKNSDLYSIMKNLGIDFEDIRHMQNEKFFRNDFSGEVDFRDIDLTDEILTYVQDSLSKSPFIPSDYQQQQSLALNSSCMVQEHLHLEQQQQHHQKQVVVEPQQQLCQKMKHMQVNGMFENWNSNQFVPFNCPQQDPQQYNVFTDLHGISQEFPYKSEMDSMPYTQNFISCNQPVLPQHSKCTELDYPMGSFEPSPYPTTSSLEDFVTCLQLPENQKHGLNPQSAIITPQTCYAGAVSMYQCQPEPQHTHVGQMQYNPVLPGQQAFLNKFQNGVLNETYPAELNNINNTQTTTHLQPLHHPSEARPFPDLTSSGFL
Sequence of Aromatase (Homo sapiens) (P11511 whole entry, looked up): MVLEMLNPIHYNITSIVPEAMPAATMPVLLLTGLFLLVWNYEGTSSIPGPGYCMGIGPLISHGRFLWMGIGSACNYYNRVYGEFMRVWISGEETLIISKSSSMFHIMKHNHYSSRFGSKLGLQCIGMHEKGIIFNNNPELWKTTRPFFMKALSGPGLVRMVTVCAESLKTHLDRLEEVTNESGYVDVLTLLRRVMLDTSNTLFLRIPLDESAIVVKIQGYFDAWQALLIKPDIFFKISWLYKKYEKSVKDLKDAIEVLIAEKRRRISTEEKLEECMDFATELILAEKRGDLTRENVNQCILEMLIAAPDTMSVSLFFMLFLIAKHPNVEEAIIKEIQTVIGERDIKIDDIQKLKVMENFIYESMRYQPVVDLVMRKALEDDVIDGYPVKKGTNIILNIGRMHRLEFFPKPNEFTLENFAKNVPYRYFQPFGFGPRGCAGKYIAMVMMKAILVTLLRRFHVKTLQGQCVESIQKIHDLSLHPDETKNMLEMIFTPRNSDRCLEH

For `CN(C)CCCNCCCN(C)C`, the Potency entry (in [1]; in [2]; in assay [6]; in assay [7]; in assay [9]; with Aromatase (Homo sapiens)) was “inactive” throughout. Further, the Potency entry in assay [10], in [11], in assay [12], in [13], in [14] and in assay [15] was “inactive” in each case. The molecule was classed as inactive in assay [3], in assay [4], in [5], in assay [8], in [16] and in assay [17].

`CCCCCCCCCCCCCCCCC`: the Potency result (in assay [1]; in [2]; in assay [6]; in assay [9]; with Aromatase (Homo sapiens); in assay [10]) was “inactive” in each case. Further, the Potency result in assay [11], in [12] and in assay [13] was “inactive” throughout. In addition, the outcome in assay [3], in [4], in [5], in assay [8], in assay [18] and in assay [16] was inactive. Besides, the result in [17] was inactive. Moreover, the Potency in assay [7] is 61.1 µM (active).

As to `C=C(C)C(=O)OCCCCCCCC(C)C`, the Potency entry (in assay [1]; in [2]; in assay [6]; in [7]; in [9]; with Aromatase (Homo sapiens)) was “inactive” each time. Also, the Potency entry in assay [10], in assay [11], in assay [12], in [14] and in assay [15] was “inactive” in each case. Also, the call in assay [3], in [4], in [5], in assay [8], in assay [18] and in [16] was inactive. Also, the outcome in [17] was inactive.

As for `CCOC(=O)c1cccc(N)c1`, the Potency entry (in assay [1]; in assay [2]; in [6]; in assay [9]; in the assay with Aromatase (Homo sapiens); in [10]) was “inactive” throughout. The Potency entry in [12], in [14] and in assay [15] was “inactive” each time. Also, the outcome in [3], in assay [4], in [5], in assay [18], in assay [16] and in assay [17] was inactive.

Take `CO[Si](CCCOCC1CO1)(OC)OC` (stereo not given): the Potency entry (in assay [1]; in assay [2]; in assay [6]; in [7]; in [9]; with Aromatase (Homo sapiens)) was “inactive” in each case. For the same molecule, the Potency entry in [10], in [11], in assay [12], in [13], in assay [14] and in [15] was “inactive” throughout. The molecule was classed as inactive in assay [3], in assay [4], in assay [5], in assay [8], in [18] and in assay [16]. In assay [17], the molecule was called inactive.

As to `CCOC(C)(C)C`, the Potency result (in [1]; in [2]; in assay [6]; in [7]; in assay [9]; with Aromatase (Homo sapiens)) was “inactive” each time. The Potency entry in assay [10], in assay [11], in [12], in assay [13] and in assay [15] was “inactive” each time. Also, the call in assay [3], in assay [4], in [5], in assay [8], in [18] and in assay [16] was inactive. Also, the result in assay [17] was inactive.

For `O=C(CCCN1CCN(c2ccccn2)CC1)c1ccc(F)cc1`, the Potency result (in [1]; in assay [2]; in assay [9]; in the assay with Aromatase (Homo sapiens); in assay [10]; in [11]) was “inactive” throughout. Besides, the Potency result in assay [12], in assay [13] and in [15] was “inactive” each time. The molecule was classed as inactive in [3], in assay [5], in assay [18], in assay [16] and in assay [17].

For `CCCCCOC(=O)CCCCC`, the Potency entry (in [1]; in [2]; in assay [6]; in assay [7]; in assay [9]; with Aromatase (Homo sapiens)) was “inactive” throughout. Moreover, the Potency entry in [10], in assay [11], in [12] and in [15] was “inactive” throughout. In addition, the molecule was classed as inactive in assay [3], in [4], in [8], in assay [19], in assay [18] and in [16]. Also, the molecule was called inactive in assay [17].

With `CCCC(=O)O[C@]1(C(=O)CO)CC[C@H]2[C@@H]3CCC4=CC(=O)CC[C@]4(C)[C@H]3[C@@H](O)C[C@@]21C`, the Potency entry (in assay [1]; in [2]; in assay [9]; in the assay with Aromatase (Homo sapiens); in assay [10]; in [11]) was “inactive” throughout. The Potency result in [12], in assay [13] and in assay [15] was “inactive” each time. For the same molecule, the molecule was classed as inactive in assay [3], in assay [5], in assay [19], in assay [18], in assay [16] and in assay [17].

`O=C(O)CCCc1ccccc1`: the Potency result (in assay [1]; in assay [2]; in [9]; in the assay with Aromatase (Homo sapiens); in assay [10]; in [11]) was “inactive” in each case. The Potency result in [12], in assay [13] and in assay [15] was “inactive” each time. Also, the result in [3], in [5], in assay [18], in assay [16] and in [17] was inactive.

For the molecule `CC(=O)Nc1c(I)cc(I)c(C(=O)O)c1I`, the Potency entry (in assay [1]; in assay [2]; in assay [6]; in assay [7]; in assay [9]; with Aromatase (Homo sapiens)) was “inactive” throughout. Moreover, the Potency entry in [10], in assay [11] and in [12] was “inactive” each time. Further, the result in assay [3], in assay [5], in assay [8], in assay [16] and in assay [17] was inactive.

For the molecule `O=Cc1cccc([N+](=O)[O-])c1`, the Potency entry (in [1]; in assay [2]; in assay [6]; in assay [7]; in [9]; in the assay with Aromatase (Homo sapiens)) was “inactive” throughout. Also, the Potency result in assay [10], in [11], in [12], in assay [13] and in assay [15] was “inactive” in each case. In addition, the molecule was classed as inactive in assay [3], in [4], in assay [8], in assay [18], in [16] and in assay [17].

With `O=C(O)CNC(=O)c1ccc([N+](=O)[O-])cc1`, the Potency entry (in assay [1]; in assay [2]; in [9]; with Aromatase (Homo sapiens); in assay [10]; in assay [11]) was “inactive” throughout. For the same molecule, the Potency entry in assay [12], in assay [14] and in assay [15] was “inactive” throughout. Further, the result in assay [3], in assay [5], in assay [18], in [16] and in [17] was inactive.

Source of the values: PubChem BioAssay (Tox21).
